Results taken from PubChem BioAssay (Tox21).
Results filed as inconclusive are left out. Activity calls are given as the source filed them. Unless noted, calls come from the whole dose curve; as a rule, active = well fitted curve in the direction sought with a large enough effect in the repeat runs; inconclusive = weak or mixed curves; inactive = no such curve, though single readings can be large; an effect the other way counts as inactive or inconclusive.

Columns and labels:
[1] = qHTS assay to identify small molecule agonists of the RXR signaling pathway - cell viability counter screen (AID 1159529);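 note: HEK 293T cells carrying an RXR-alpha UAS beta-lactamase reporter; nearly all actives have a fitted effect of over 50% in size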
Method in brief: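 Steps: seed RXR-alpha-UAS-bla HEK 293T cells in assay medium containing 2% charcoal-stripped FBS; incubate 5 hr; add compounds in DMSO; incubate 16 hr at 37 C; after the bla read, add CellTiter-Glo and read luminescence at 30 min.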

[2] = qHTS assay to identify small molecule antagonists of the retinoid acid receptor (RAR) signaling pathway - cell viability counter screen (AID 1159551); note: nearly all actives have a fitted effect of over 35% in size
Method in brief: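 Seed C3RL4 cells; next day add compound, then retinol to 1 uM final; incubate 6 h at 37 C; add CellTiter-Glo; read luminescence after 30 min at RT.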

[3] = qHTS assay to identify small molecule antagonists of the retinoic acid receptor (RAR) signaling pathway (AID 1159552; note: nearly all actives have a fitted effect of over 50% in size)
Method in brief: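 Retinol at 1 uM final stimulated RARE-luciferase expression in C3RL4 cells exposed to test compounds for 6 hr at 37 C. Reduced luminescence, read 30 min after detection reagent, indicated pathway antagonism.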

[4] = qHTS assay to identify small molecule agonists of the retinoic acid receptor (RAR) signaling pathway (AID 1159553); note: potency is the fitted concentration of half-maximal effect
Method in brief: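 Activation of retinol signaling was monitored via a RARE luciferase reporter in C3RL4 cells. After 6 hr compound treatment at 37 C, detection reagent was added for 30 min at room temperature before luminescence reading.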

[5] = qHTS assay to identify small molecule antagonists of the estrogen related receptor (ERR) signaling pathway from Tox21 library - cell viability counter screen (AID 1224834); note: nearly all actives have a fitted effect of over 30% in size
Method in brief: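 CellTiter-Fluor fluorescence measured; ERR cells; 17.5 h compound incubation at 37 C; 30 min reagent step.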

[6] = molecular target: Luciferin 4-monooxygenase (Photinus pyralis) (UniProt P08659); assay: qHTS assay to identify small molecule inhibitors of firefly luciferase (AID 1224835); note: nearly all actives have a fitted effect of over 25% in size; note: potency is the fitted concentration of half-maximal effect
Sequence of Luciferin 4-monooxygenase (Photinus pyralis) (P08659 whole entry, looked up): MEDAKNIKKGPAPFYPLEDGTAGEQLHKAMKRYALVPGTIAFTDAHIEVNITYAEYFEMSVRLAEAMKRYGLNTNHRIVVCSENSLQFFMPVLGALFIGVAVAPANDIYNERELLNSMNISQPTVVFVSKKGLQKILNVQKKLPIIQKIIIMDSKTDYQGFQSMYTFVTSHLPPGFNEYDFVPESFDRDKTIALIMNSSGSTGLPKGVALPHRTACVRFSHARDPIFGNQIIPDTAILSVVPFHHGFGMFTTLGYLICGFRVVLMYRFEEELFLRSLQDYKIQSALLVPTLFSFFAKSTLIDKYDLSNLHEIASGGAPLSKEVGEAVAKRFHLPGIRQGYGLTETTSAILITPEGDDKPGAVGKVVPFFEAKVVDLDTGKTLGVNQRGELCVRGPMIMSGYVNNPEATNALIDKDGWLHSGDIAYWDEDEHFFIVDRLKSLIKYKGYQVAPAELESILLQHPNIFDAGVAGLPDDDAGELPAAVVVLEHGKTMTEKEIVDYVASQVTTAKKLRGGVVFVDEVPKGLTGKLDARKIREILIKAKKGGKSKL
Method in brief: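 Biochemical qHTS: compounds run as interplate titrations against purified firefly enzyme, with D-luciferin and ATP each at its KM concentration. Light output recorded by CCD imaging.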

[7] = qHTS assay to identify small molecule agonists of the constitutive androstane receptor (CAR) signaling pathway - cell viability counter screen (AID 1224836); note: nearly all actives have a fitted effect of over 45% in size
Method in brief: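 Cells were seeded and incubated 4 hrs. Compounds were added across 15 concentrations together with PK11195 at 0.75 uM final. Plates were incubated 23 hrs at 37 C. CellTiter-Fluor was added and fluorescence measured.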

[8] = qHTS assay to identify small molecule antagonists of the constitutive androstane receptor (CAR) signaling pathway - cell viability counter screen (AID 1224837); note: nearly all actives have a fitted effect of over 45% in size
Method in brief: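 Using CellTiter-Fluor, viability is scored in HepG2 cells stably carrying hCAR and a 2.2kb CYP2B6 reporter after 23 hr compound exposure across 15 concentrations, with CITCO present at 50 nM.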

[9] = molecular target: Nuclear receptor subfamily 1 group I member 3 (Homo sapiens) (UniProt Q14994); assay: qHTS assay to identify small molecule antagonists of the constitutive androstane receptor (CAR) signaling pathway (AID 1224838);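 note: HepG2 cells stably expressing hCAR with CYP2B6 luciferase reporter stimulated by CITCO; nearly all actives have a fitted effect of over 40% in size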
Sequence of Nuclear receptor subfamily 1 group I member 3 (Homo sapiens) (Q14994 whole entry, looked up): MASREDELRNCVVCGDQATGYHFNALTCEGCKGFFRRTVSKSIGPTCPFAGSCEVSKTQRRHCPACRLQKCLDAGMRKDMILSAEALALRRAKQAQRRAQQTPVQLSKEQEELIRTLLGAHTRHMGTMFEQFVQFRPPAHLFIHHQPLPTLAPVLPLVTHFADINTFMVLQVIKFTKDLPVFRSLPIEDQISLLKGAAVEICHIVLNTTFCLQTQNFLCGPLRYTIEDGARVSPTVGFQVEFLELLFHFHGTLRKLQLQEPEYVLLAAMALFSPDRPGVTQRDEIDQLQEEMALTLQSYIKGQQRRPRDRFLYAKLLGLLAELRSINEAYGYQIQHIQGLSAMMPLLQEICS
Method in brief: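 Reporter luminescence was quantified after 24 h exposure of hCAR/CYP2B6-2.2kb double-stable HepG2 cells to compounds at 15 concentrations in the presence of 50 nM CITCO final.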

[10] = molecular target: Nuclear receptor subfamily 1 group I member 3 (Homo sapiens) (UniProt Q14994); assay: qHTS assay to identify small molecule agonists of the constitutive androstane receptor (CAR) signaling pathway (AID 1224839);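 note: HepG2 cells stably carrying human CAR and a CYP2B6 luciferase reporter; nearly all actives have a fitted effect of over 15% in size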
Method in brief: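 Cells were plated and incubated 4 hrs, then dosed with compounds at 15 concentrations. PK11195 was added to 0.75 uM final. After 24 hrs at 37 C, luciferase luminescence was measured.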

[11] = qHTS assay to identify small molecule antagonists of the estrogen related receptor signaling pathway with the pleiotropic PPARgamma coactivator (PGC) from Tox21 10K library - cell viability counter screen (AID 1224840; active = well fitted cell-killing curve with a large enough effect in the repeat runs, not every such curve was filed as active; note: nearly all actives have a fitted effect of over 40% in size)
Method in brief: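 Here the PGC/ERR cells serve as a cytotoxicity control: they are exposed to compounds for 17.5 hours at 37 C, and live-cell signal is quantified using CellTiter-Fluor fluorescence.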

[12] = qHTS assay to identify small molecule antagonists of the estrogen related receptor signaling pathway with the pleiotropic PPARgamma coactivator (PGC) from Tox21 10K library (AID 1224841; call rule not given here; note: actives are mostly falling curves and most rising ones were filed inactive; nearly all actives have a fitted effect of over 50% in size)
Method in brief: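 Each well held 2,000 PGC/ERR cells, pre-incubated six hours (37 C, 5% CO2). Test substances in DMSO were added by pin tool and left for 18 h at 37 C before luciferase detection by One-Glo.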

[13] = qHTS assay to identify small molecule agonists of the hypoxia (HIF-1) signaling pathway - cell viability counter screen (AID 1224844; calls by dose curve; note: nearly all actives have a fitted effect of over 50% in size)
Method in brief: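 Multiplexed with the HRE beta-lactamase assay, this viability read used CellTiter-Glo luminescence (30 min, RT) on HRE-bla ME-180 cells treated 17 hrs with compounds in 0.5% dialyzed FBS medium.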

[14] = qHTS assay to identify small molecule agonists of the hypoxia (HIF-1) signaling pathway (AID 1224846; active = well fitted activation curve with a large enough effect in the signal ratio in the repeat runs, not every such curve was filed as active; the % refers to the signal ratio)
Method in brief: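 Hypoxia-pathway activation was scored as increased beta-lactamase from an HRE-controlled reporter in ME-180 cells; plated at 2,000 cells per well with 0.5% dialyzed FBS, they were exposed 17 hrs to compounds and then given CCF4-AM.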

[15] = qHTS assay to identify small molecule antagonists of the estrogen related receptor (ERR) signaling pathway from Tox21 library (AID 1224848); note: nearly all actives have a fitted effect of over 50% in size
Method in brief: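 Luminescent reporter read-out (ONE-Glo) from NTP's ERR cell line after 18 h treatment at 37 C with DMSO-dissolved Tox21 compounds; cells pre-plated 6 h beforehand at 2,000 per well.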

[16] = qHTS assay to identify small molecule agonists of the estrogen related receptor (ERR) signaling pathway from Tox21 library (AID 1224849; calls by dose curve; note: nearly all actives have a fitted effect of over 15% in size); details: ERR reporter cell line, ONE-Glo luciferase, 18 h; at 92.4 µM (top of the series) unless noted
Method in brief: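 Six hours post-seeding at 37 C/5% CO2, ERR cells receive DMSO-solubilised compounds; after 18 h at 37 C, ONE-Glo reagent is applied and luminescence recorded.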

[17] = qHTS RealTime-Glo MT Cell Viability Assay in HepG2 cells - 24 hour (AID 1224867); note: nearly all actives have a fitted effect of over 50% in size
Method in brief: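 qHTS, HepG2, 600 cells/well, RealTime-Glo (NanoLuc + prosubstrate) added with cells; 5 h preincubation; DMSO compound addition; 37 C; luminescence at 0/8/16/24/32/40 h.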

[18] = molecular target: Thyrotropin receptor (Homo sapiens) (UniProt P16473); assay: qHTS assay to identify small molecule agonists of the thyroid stimulating hormone receptor (TSHR) signaling pathway (AID 1224843; calls by dose curve; note: nearly all actives have a fitted effect of over 45% in size)
Sequence of Thyrotropin receptor (Homo sapiens) (P16473 whole entry, looked up): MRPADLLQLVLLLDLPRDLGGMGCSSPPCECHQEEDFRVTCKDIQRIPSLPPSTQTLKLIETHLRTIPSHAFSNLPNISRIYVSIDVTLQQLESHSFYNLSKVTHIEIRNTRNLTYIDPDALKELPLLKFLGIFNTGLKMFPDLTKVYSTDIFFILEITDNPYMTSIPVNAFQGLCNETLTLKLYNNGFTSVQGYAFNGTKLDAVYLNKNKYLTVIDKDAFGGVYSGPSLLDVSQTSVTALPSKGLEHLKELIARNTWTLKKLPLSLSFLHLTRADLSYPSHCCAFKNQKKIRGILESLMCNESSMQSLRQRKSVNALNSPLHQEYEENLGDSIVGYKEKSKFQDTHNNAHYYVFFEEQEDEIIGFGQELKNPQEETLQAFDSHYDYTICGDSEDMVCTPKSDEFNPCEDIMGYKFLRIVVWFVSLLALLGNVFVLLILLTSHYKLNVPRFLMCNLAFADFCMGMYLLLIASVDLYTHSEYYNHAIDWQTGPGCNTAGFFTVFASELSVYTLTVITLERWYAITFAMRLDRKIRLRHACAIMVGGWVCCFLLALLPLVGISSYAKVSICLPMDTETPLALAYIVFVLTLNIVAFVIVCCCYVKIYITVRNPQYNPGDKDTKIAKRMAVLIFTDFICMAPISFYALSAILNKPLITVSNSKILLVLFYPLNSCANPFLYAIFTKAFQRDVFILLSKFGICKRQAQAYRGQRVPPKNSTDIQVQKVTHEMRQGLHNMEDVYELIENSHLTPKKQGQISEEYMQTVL
Method in brief: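 Steps: seed 800 TSHR-HEK293 cells per well; add test compound and hold 30 min at ambient temperature; dispense cAMP-d2 then anti-cAMP cryptate; incubate 1 h at ambient; measure fluorescence intensity.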

[19] = qHTS assay to identify small molecule agonists of H2AX (AID 1224845; active = well fitted activation curve with a large enough effect in the signal ratio in the repeat runs, not every such curve was filed as active; the % refers to the signal ratio)
Method in brief: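 Wild-type CHO-K1 cells, plated overnight, exposed 3hr at 37C to 15 concentrations (0.76% DMSO final). Lysed, then HTRF anti-pH2AX (S139) cryptate and anti-H2AX-d2 antibodies, 24 hr room temperature; 665/620 nm emission read.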

[20] = qHTS assay to identify small molecule agonists of H2AX - cell viability counter screen (AID 1224847; calls by dose curve; note: top concentration of the series differs between compounds; nearly all actives have a fitted effect of over 30% in size)
Method in brief: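 Cytotoxicity counter screen in wild-type CHO-K1 cells: a 3 hr compound treatment at 37C across 15 concentrations, followed by CellTiter-Glo luminescence to gauge viable cells.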
% is set by controls: 0 for no effect and ±100 for the full control effect.

Cn1nnc2c(C(N)=O)ncn2c1=O
inactive: outcome [1] | outcome [2] | outcome [3] | Potency [4] | outcome [5] | Potency [6] | outcome [7] | outcome [8] | Potency [9] | Potency [10] | outcome [11] | outcome [12] | outcome [13] | outcome [14] | Potency [15] | activity change, positive = activation [16] -0.988% [at 42.5 µM] | outcome [17]

N#CCC(=O)NN
inactive: outcome [1] | outcome [2] | outcome [3] | Potency [4] | outcome [5] | Potency [6] | outcome [7] | outcome [8] | Potency [9] | Potency [10] | outcome [11] | outcome [18] | outcome [13] | outcome [19] | outcome [14] | outcome [20] | outcome [17]

CN1C[C@@H]2C[C@H]1CN2c1cc2c(cc1F)c(=O)c(C(=O)O)cn2C1CC1
inactive: activity change, negative = cytotoxicity [1] 0.369% [at 15.8 µM] | activity change, negative = cytotoxicity [2] -0.0754% [at 19 µM] | activity, negative = inhibition [3] 0.455% [at 19 µM] | Potency [4] | viability change, negative = cytotoxic [5] 5.48% [at 19 µM] | activity change, negative = inhibition [6] 0.0867% [at 23.6 µM] | viability change, negative = cytotoxic [7] -2.13% [at 19 µM] | activity change, negative = cytotoxicity [8] -13.4% [at 19 µM] | activity, negative = inhibition [9] -6.55% [at 19 µM] | activation [10] -4.55% [at 19 µM] | viability change, negative = cytotoxic [11] 6.5% [at 19 µM] | activation [18] 1.11% [at 19 µM] | activity change, negative = cytotoxicity [13] 12.6% [at 15.8 µM] | activation (H2AX phosphorylation) [19] -0.432% [at 31.6 µM] | activation [14] -0.622% [at 15.8 µM] | activity change, negative = cytotoxicity [20] 4.25% [at 31.6 µM] | activity change, negative = cytotoxicity [17] 5.55% [at 15.8 µM]

O=C(O)CCCCCC(=O)O
inactive: outcome [1] | outcome [2] | outcome [3] | Potency [4] | outcome [5] | Potency [6] | outcome [7] | outcome [8] | Potency [9] | Potency [10] | outcome [11] | outcome [12] | outcome [13] | outcome [19] | outcome [14] | outcome [20] | Potency [15] | activity change, positive = activation [16] 1.8% | outcome [17]

C/C=C(\C)C(=O)OCCc1ccccc1
inactive: outcome [1] | outcome [2] | outcome [3] | outcome [5] | outcome [7] | outcome [8] | Potency [9] | Potency [10] | outcome [11] | outcome [12] | outcome [19] | outcome [14] | outcome [20] | Potency [15] | activity change, positive = activation [16] 9.96% | outcome [17]
active: Potency [4] 27.3 µM | Potency [6] 7.1 µM

CCCCCCCCCOC(=O)c1ccccc1C(=O)OCCCCCCCCC
inactive: outcome [1] | outcome [2] | outcome [3] | Potency [4] | outcome [5] | Potency [6] | outcome [7] | outcome [8] | Potency [9] | Potency [10] | outcome [11] | outcome [18] | outcome [13] | outcome [19] | outcome [14] | outcome [20] | outcome [17]

CCCC(=O)OCCC(C)CCC=C(C)C (centres undefined)
inactive: outcome [1] | outcome [2] | outcome [3] | Potency [4] | outcome [5] | Potency [6] | outcome [7] | outcome [8] | Potency [9] | Potency [10] | outcome [11] | outcome [12] | outcome [13] | outcome [19] | outcome [14] | outcome [20] | Potency [15] | activity change, positive = activation [16] -4.9% | outcome [17]

CC(C)COC(=O)c1ccccc1
inactive: outcome [1] | outcome [2] | outcome [3] | Potency [4] | outcome [5] | Potency [6] | outcome [7] | outcome [8] | Potency [9] | Potency [10] | outcome [11] | outcome [18] | outcome [13] | outcome [19] | outcome [14] | outcome [20] | outcome [17]

OC[C@H]1O[C@@H](O[C@@H]2[C@@H](CO)O[C@](O)(CO)[C@H]2O)[C@H](O)[C@@H](O)[C@H]1O
inactive: outcome [1] | outcome [2] | outcome [3] | Potency [4] | outcome [5] | Potency [6] | outcome [7] | outcome [8] | Potency [9] | Potency [10] | outcome [11] | outcome [18] | outcome [13] | outcome [19] | outcome [14] | outcome [20] | outcome [17]

CC1=C(O)C(=O)C(C)O1 (centres undefined)
inactive: outcome [1] | outcome [2] | outcome [3] | Potency [4] | outcome [5] | Potency [6] | outcome [7] | outcome [8] | Potency [9] | Potency [10] | outcome [11] | outcome [18] | outcome [13] | outcome [19] | outcome [14] | outcome [20] | outcome [17]

OC[C@@H](O)C(O)[C@@H](O)CO (some centres undefined)
inactive: outcome [1] | outcome [2] | outcome [3] | Potency [4] | outcome [5] | Potency [6] | outcome [7] | outcome [8] | Potency [9] | Potency [10] | outcome [11] | outcome [12] | outcome [13] | outcome [19] | outcome [14] | outcome [20] | Potency [15] | activity change, positive = activation [16] 9.91% | outcome [17]

CCC(=O)CC
inactive: outcome [1] | outcome [2] | outcome [3] | Potency [4] | outcome [5] | Potency [6] | outcome [7] | outcome [8] | Potency [9] | Potency [10] | outcome [11] | outcome [12] | outcome [13] | outcome [19] | outcome [14] | outcome [20] | Potency [15] | activity change, positive = activation [16] 4.37% | outcome [17]

CC(=O)OC(C)=O
inactive: outcome [1] | outcome [2] | outcome [3] | Potency [4] | outcome [5] | Potency [6] | outcome [7] | outcome [8] | Potency [9] | Potency [10] | outcome [11] | outcome [18] | outcome [13] | outcome [19] | outcome [14] | outcome [20] | outcome [17]

C/C(CC(C)C)=N\O
inactive: outcome [1] | outcome [2] | outcome [3] | Potency [4] | outcome [5] | Potency [6] | outcome [7] | outcome [8] | Potency [9] | Potency [10] | outcome [11] | outcome [18] | outcome [13] | outcome [19] | outcome [14] | outcome [20] | outcome [17]

C/C(=C1\CCOC(=O)S1)N(C=O)Cc1cnc(C)nc1N
inactive: outcome [1] | outcome [2] | outcome [3] | Potency [4] | outcome [5] | Potency [6] | outcome [7] | outcome [8] | Potency [9] | Potency [10] | outcome [11] | outcome [18] | outcome [13] | outcome [19] | outcome [14] | outcome [20] | outcome [17]
